# Test results as given in PubChem BioAssay AID1159580 (chemical genetic matrix, 2015).
# The campaign covered roughly 5,500 compounds. About 2,000 (36%) were called active. Not shown: some 18% with an inconclusive outcome. Some of the results follow. A number with no mark means an inactive call. No stated cut-off is given here; in the data, active means normalized growth mostly below about 0.91 (no sharp cut-off); inconclusive means no clear call, values can overlap the other calls; inactive means mostly above about 0.92.
# Experiment: chemical genetic growth profiling, strain panel (AID 1159580);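 further: tested at 20 µM; growth read once vehicle control cultures reached saturation at 30 °C; 1 = growth at the plate median or of vehicle wells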
# Conditions: S. cerevisiae deletion strains, growth OD
smiles,measurement,setting,value
C[C@@H]1O[C@H](C[N+](C)(C)C)C[C@H]1O,normalized growth,"locus YAL013W, strain DEP1, stronger effect = lower value",1.01
same,normalized growth,"locus YAL040C, strain CLN3, stronger effect = lower value",1
same,normalized growth,"locus YCL061C, strain MRC1 (second series), stronger effect = lower value",1.01
same,normalized growth,"locus YDR363W, strain ESC2, stronger effect = lower value",0.993
same,normalized growth,"locus YER002W, strain NOP16, stronger effect = lower value",1.02
same,normalized growth,"locus YMR263W, strain SAP30, stronger effect = lower value",1.01
same,normalized growth,"locus YNL128W, strain TEP1, stronger effect = lower value",1
same,normalized growth,"locus YNL153C, strain GIM3, stronger effect = lower value",1.02
same,normalized growth,"locus YNL175C, strain NOP13, stronger effect = lower value",1.01
same,normalized growth,"locus YNL197C, strain WHI3, stronger effect = lower value",1.01
same,normalized growth,"locus YNL224C, strain SQS1, stronger effect = lower value",1.01
same,normalized growth,"locus YOR083W, strain WHI5 (second series), stronger effect = lower value",1.01
same,normalized growth,"locus YPL241C, strain CIN2, stronger effect = lower value",1.01
CC(C)CCCC1(C)C=Cc2c(O)c3c(c(CCC(C)C)c2O1)OC12C(CC4CC1C(C)(C)OC2(CCC(C)C(=O)O)C4O)C3=O (stereo not drawn),normalized growth,"locus YAL021C, strain ccr4, stronger effect = lower value",1
same,normalized growth,"locus YAL026C, strain drs2, stronger effect = lower value",0.991
same,normalized growth,"locus YAL030W, strain snc1, stronger effect = lower value",1
same,normalized growth,"locus YBL061C, strain skt5, stronger effect = lower value",0.996
same,normalized growth,"locus YBR009C, strain hhf1, stronger effect = lower value",0.992
same,normalized growth,"locus YBR023C, strain chs3, stronger effect = lower value",0.998
same,normalized growth,"locus YBR171W, strain sec66, stronger effect = lower value",0.991
same,normalized growth,"locus YBR231C, strain swc5, stronger effect = lower value",0.997
same,normalized growth,"locus YBR279W, strain paf1, stronger effect = lower value",0.994
same,normalized growth,"locus YCL011C, strain gbp2, stronger effect = lower value",0.994
same,normalized growth,"locus YCL016C, strain dcc1, stronger effect = lower value",0.989
same,normalized growth,"locus YCL061C, strain MRC1, stronger effect = lower value",0.986
same,normalized growth,"locus YCL069W, strain vba3, stronger effect = lower value",0.998
same,normalized growth,"locus YCR088W, strain abp1, stronger effect = lower value",0.997
same,normalized growth,"locus YDL005C, strain med2, stronger effect = lower value",0.985
same,normalized growth,"locus YDL040C, strain nat1, stronger effect = lower value",0.995
same,normalized growth,"locus YDR001C, strain nth1, stronger effect = lower value",0.998
same,normalized growth,"locus YDR069C, strain doa4, stronger effect = lower value",0.988
same,normalized growth,"locus YDR137W, strain rgp1, stronger effect = lower value",0.815 (active)
same,normalized growth,"locus YDR159W, strain sac3, stronger effect = lower value",0.991
same,normalized growth,"locus YDR195W, strain ref2",1.01
same,normalized growth,"locus YDR297W, strain sur2, stronger effect = lower value",0.998
same,normalized growth,"locus YDR334W, strain swr1, stronger effect = lower value",0.975
same,normalized growth,"locus YDR335W, strain msn5, stronger effect = lower value",0.995
same,normalized growth,"locus YDR392W, strain spt3, stronger effect = lower value",0.925
same,normalized growth,"locus YEL003W, strain gim4, stronger effect = lower value",0.982
same,normalized growth,"locus YEL037C, strain rad23, stronger effect = lower value",1.03
same,normalized growth,"locus YEL061C, strain CIN8 (second series), stronger effect = lower value",0.996
same,normalized growth,"locus YER015W, strain faa2, stronger effect = lower value",1
same,normalized growth,"locus YER016W, strain bim1, stronger effect = lower value",0.99
same,normalized growth,"locus YER111C, strain swi4, stronger effect = lower value",1.02
same,normalized growth,"locus YER155C, strain BEM2 (second series), stronger effect = lower value",1.01
same,normalized growth,"locus YFR010W, strain ubp6, stronger effect = lower value",0.986
same,normalized growth,"locus YGL167C, strain pmr1, stronger effect = lower value",0.988
same,normalized growth,"locus YGL173C, strain kem1, stronger effect = lower value",0.991
same,normalized growth,"locus YGL227W, strain vid30, stronger effect = lower value",1.01
same,normalized growth,"locus YGL240W, strain doc1, stronger effect = lower value",0.979
same,normalized growth,"locus YGL253W, strain hxk2, stronger effect = lower value",1
same,normalized growth,"locus YHR013C, strain ard1, stronger effect = lower value",1.02
same,normalized growth,"locus YHR027C, strain rpn1, stronger effect = lower value",1
same,normalized growth,"locus YHR030C, strain SLT2, stronger effect = lower value",0.966
same,normalized growth,"locus YHR079C, strain IRE1, stronger effect = lower value",0.971
same,normalized growth,"locus YHR142W, strain chs7, stronger effect = lower value",1.01
same,normalized growth,"locus YJL092W, strain hpr5, stronger effect = lower value",0.988
same,normalized growth,"locus YJL095W, strain BCK1 (second series), stronger effect = lower value",1
same,normalized growth,"locus YJL095W, strain BCK1, stronger effect = lower value",0.987
same,normalized growth,"locus YJL115W, strain asf1, stronger effect = lower value",0.996
same,normalized growth,"locus YJL129C, strain trk1, stronger effect = lower value",0.958
same,normalized growth,"locus YJL154C, strain vps35, stronger effect = lower value",0.994
same,normalized growth,"locus YJL164C, strain tpk1, stronger effect = lower value",0.982
same,normalized growth,"locus YJL166W, strain qcr8, stronger effect = lower value",0.996
same,normalized growth,"locus YJL187C, strain SWE1, stronger effect = lower value",0.997
same,normalized growth,"locus YJR066W, strain TOR1, stronger effect = lower value",0.919
same,normalized growth,"locus YKL160W, strain elf1, stronger effect = lower value",1
same,normalized growth,"locus YKR026C, strain gcn3, stronger effect = lower value",1
same,normalized growth,"locus YKR091W, strain srl3, stronger effect = lower value",0.998
same,normalized growth,"locus YLL001W, strain dnm1, stronger effect = lower value",1
same,normalized growth,"locus YLL026W, stronger effect = lower value",0.997
same,normalized growth,"locus YLL041C, strain sdh2, stronger effect = lower value",0.995
same,normalized growth,"locus YLR027C, strain aat2, stronger effect = lower value",0.999
same,normalized growth,"locus YLR113W, strain HOG1, stronger effect = lower value",0.941
same,normalized growth,"locus YLR221C, strain rsa3, stronger effect = lower value",0.989
same,normalized growth,"locus YLR258W, strain gsy2, stronger effect = lower value",0.998
same,normalized growth,"locus YLR262C, strain YPT6 (second series), stronger effect = lower value",0.919
same,normalized growth,"locus YLR320W, strain mms22, stronger effect = lower value",0.99
same,normalized growth,"locus YLR342W, strain FKS1, stronger effect = lower value",1
same,normalized growth,"locus YLR357W, strain rsc2, stronger effect = lower value",1.04
same,normalized growth,"locus YLR370C, strain arc18, stronger effect = lower value",0.999
same,normalized growth,"locus YLR384C, strain iki3, stronger effect = lower value",0.992
same,normalized growth,"locus YML120C, strain ndi1, stronger effect = lower value",0.997
same,normalized growth,"locus YMR058W, strain fet3, stronger effect = lower value",0.986
same,normalized growth,"locus YMR125W, strain sto1, stronger effect = lower value",0.991
same,normalized growth,"locus YMR129W, stronger effect = lower value",0.993
same,normalized growth,"locus YMR205C, strain PFK2, stronger effect = lower value",0.955
same,normalized growth,"locus YMR231W, strain pep5, stronger effect = lower value",0.986
same,normalized growth,"locus YNL071W, strain lat1, stronger effect = lower value",0.969
same,normalized growth,"locus YNL183C, strain NPR1, stronger effect = lower value",0.92
same,normalized growth,"locus YNL209W, strain ssb2, stronger effect = lower value",0.99
same,normalized growth,"locus YNL248C, strain rpa49, stronger effect = lower value",1.01
same,normalized growth,"locus YNL322C, strain KRE1 (second series), stronger effect = lower value",1.01
same,normalized growth,"locus YNR049C, strain mso1, stronger effect = lower value",1.01
same,normalized growth,"locus YOR001W, strain rrp6, stronger effect = lower value",0.983
same,normalized growth,"locus YOR070C, strain gyp1, stronger effect = lower value",0.995
same,normalized growth,"locus YOR080W, strain dia2, stronger effect = lower value",1
same,normalized growth,"locus YOR083W, strain WHI5, stronger effect = lower value",0.99
same,normalized growth,"locus YOR106W, strain vam3, stronger effect = lower value",0.996
same,normalized growth,"locus YOR231W, strain MKK1, stronger effect = lower value",0.964
same,normalized growth,"locus YOR265W, strain rbl2, stronger effect = lower value",1
same,normalized growth,"locus YOR270C, strain vph1, stronger effect = lower value",0.955
same,normalized growth,"locus YOR290C, strain snf2, stronger effect = lower value",0.995
same,normalized growth,"locus YPL051W, strain arl3, stronger effect = lower value",0.98
same,normalized growth,"locus YPL078C, strain atp4, stronger effect = lower value",1
same,normalized growth,"locus YPL106C, strain sse1, stronger effect = lower value",1
same,normalized growth,"locus YPL240C, strain hsp82, stronger effect = lower value",1.01
same,normalized growth,"locus YPL256C, strain CLN2, stronger effect = lower value",0.985
